The entries come from a sample that favours hits as a whole.
ERK EGF block: blocks ERK signaling stimulated by EGF. HEK293-V1b, EGF-stimulated phospho-ERK AlphaScreen. Potency, µM (top dose mostly 11.5 µM), for inactives: at the highest dose activity change, negative = inhibition, usual class: inhibitors. hit rate 0.41% among 130,000. AID 1454; active = well fitted inhibition curve with a large enough effect;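 note: plate controls were stimulated vehicle wells for no effect and unstimulated vehicle basal for full effect; nearly all actives have a fitted effect of over 55% in size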
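HEK293 cells stably expressing V1b receptor, serum-reduced (1% FBS) overnight, pretreated 30 min with compound, then stimulated 5 min with 25 nM EGF; phospho-ERK detected by AlphaScreen SureFire. AC50 from Hill fits, normalized to DMSO and EGF.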
Numbers without * were called inactive; ! = a repeat was not active; [ ] = dose if it differs, or a comment. Potency is the fitted concentration of half-maximal effect.

SMILES	ERK EGF block
O=C(Nc1ccccc1Cl)Nc1ccccc1Cl	-10%[57.5 µM]
COc1ccc([C@@H]2CC(=O)c3c(O)cc(O[C@H]4O[C@@H](CO[C@H]5O[C@@H](C)[C@@H](O)[C@@H](O)[C@@H]5O)[C@@H](O)[C@@H](O)[C@@H]4O)cc3O2)cc1O	4%[25.7 µM]
O=S(=O)(Nc1nc2ccccc2nc1N1CCN(c2ccccc2)CC1)c1ccc(F)cc1	-3%
CC(=O)c1cccc(NC(=O)c2csc3c2CCCCC3)c1	-13%
CC#CCOC(=O)C1=CCCN(C)C1	2%
C[C@@H](C1[C@@H](O)CC2C3C=CC4C[C@@H](O)CC[C@]4(C)[C@H]3CC[C@@]21C)[C@@H]1CCCCN1 (stereo not given in full)	3%
CN=c1scc(-c2ccc(OC)cc2)n1/N=C(\C)c1cccnc1	22µM*
CCN[C@@H]1CN(CCCOC)S(=O)(=O)c2sc(S(N)(=O)=O)cc21	9%[25.7 µM]
Clc1ccccc1CNCC1CCC(CNCc2ccccc2Cl)CC1 (stereo not given)	-6%
N#Cc1ccc(CN2CCCC3(CCN(C(=O)c4csnn4)CC3)C2)cc1	-4%
COc1cccc(Cn2c(=O)cnc3cnc(Oc4cccc(Cl)c4)nc32)c1	10%
CC(=O)c1ccc(NC(=O)COC(=O)c2ccccc2N=Nc2ccc(N(C)C)cc2)cc1	28%
N#C/C(=C\c1cn(CCOc2ccccc2)c2ccccc12)C(=O)NCc1cccs1	-7%
Cc1nc2c(-c3ccc(F)cc3)c(C)nn2c(C)c1CCC(=O)Nc1ccccc1F	-12%[57.5 µM]
O=C(Nc1cccc(F)c1)N1CC2(CCN(C(=O)c3cc(C(F)(F)F)cc(C(F)(F)F)c3)CC2)C1	1%
C/C(N)=C(/C#N)C(=O)CSc1ccccc1F	-7%
O=c1ccc2[n+]([O-])c3ccc(O)cc3oc-2c1	16µM*
O=C(Oc1ccc(Nc2ncnc3ccccc23)cc1)c1cccnc1	28µM*
CN(C)c1ccc(C(=S)Nc2ccccc2)cc1	6%
Cc1ccc(/C=N/Nc2ncnc3nc[nH]c23)cc1	9%[57.5 µM]
COc1ccc(NC(=O)c2nc(C)n(-c3ccc([N+](=O)[O-])cc3)n2)cc1	-4%
CC1CCC(C(C)C)[C@H](OC(=O)c2ccccc2)C1 (stereo not given in full)	17%
Cc1cc(N)c2ccccc2[n+]1CCCCCCCCCCCCCC[n+]1c(C)cc(N)c2ccccc21	28µM*
CC(C)Cc1cc(C(=O)N2CCC(N3CCC(C(=O)N4CCOCC4)CC3)CC2)n[nH]1	14%
COc1ccc(-c2[nH]ncc2CN2CCC(OCc3ccccn3)CC2)c(F)c1	-2%[57.5 µM]
SMILES	ERK EGF block
Cn1c(CC(=O)c2ccc(Br)cc2)[n+](C)c2ccccc21	4%
CCN1C(=O)/C(=C2/C=Cc3ccccc3N2CC)SC1=S	16µM*
COc1ccc(-c2nn(-c3ccccc3)cc2/C=N/NC(=S)NC(C)C)cc1OC	-7%
O=C(c1c[nH]c(C(=O)C(Cl)(Cl)Cl)c1)c1ccccc1Br	0%
N#Cc1cccc(NC(=O)CSc2nnc(-c3n[nH]c4ccccc34)o2)c1	32µM*
C[n+]1cc2c3c(ccc2c2ccc4cc5c(cc4c21)OCO5)OCO3	25µM*!
C=CCC(C)(Nc1ccccc1)C(=O)OCC (stereo not given)	-10%
COCC(=O)N1CCC2(CC1)CN(c1ccccc1)C2	-1%
OC(c1cc(C(F)(F)F)nc2c(Cl)cc(Cl)cc12)C1CCCCN1 (stereo not given)	0%[57.5 µM]
CC(C)OC(=O)c1cccc(C(=O)Nc2cccc(NC(=O)c3cccc(C(=O)OC(C)C)n3)n2)n1	-9%
CC/C=C\C/C=C\C/C=C\C/C=C\C/C=C\C/C=C\CCC(=O)O[C@H](COCCCCCCCCCCCCCCCC)COP(=O)([O-])OCC[N+](C)(C)C	-6%
Cc1cccc(NC(=O)CSc2nnc(-c3n[nH]c4ccccc34)o2)c1	3%
CCCCc1ccc(N/C(N)=N/c2nc(C)cc(C)n2)cc1	18µM*
COc1ccc(N)c2c1C(=O)c1ccccc1C2=O	20µM*
CC(C)Oc1cccc(-n2c(CCc3c[nH]c4ccc(Br)cc34)nc3ccccc3c2=O)c1	-4%
CC(=O)NC1C(OCCOc2ccc(Cl)cc2Cl)OC(COC(C)=O)C(OC(C)=O)C1OC(C)=O (stereo not given)	-8%[57.5 µM]
CN(C)c1ccc(NC(=S)c2ccccn2)cc1	20µM*
CCC(=C(CC)c1ccc(O)cc1)c1ccc(O)cc1	12%[25.7 µM]
COc1cc2ncnc(NCc3ccco3)c2cc1OC	22µM*
O=C(CCS(=O)(=O)c1ccc(Cl)cc1)Nc1ccc(N2CCOCC2)cc1	-1%[57.5 µM]
COC(=O)N1CCC2(CC1)CN(c1ccc(-c3ccccc3)cc1)C2	1%
Cc1cn(C2CC(N=[N+]=[N-])C(CO)O2)c(=O)[nH]c1=O (stereo not given)	6%
O=C1CCCC1C(O)c1ccc2ccccc2c1 (stereo not given)	12%
COC(=O)[C@H](COC(C)(C)C)NC(=O)O[C@@H]1C(=O)c2cc(OC)ccc2O[C@H]1c1cccc(OC)c1	-10%
CN(C)c1ccnc(-c2cccc(NS(C)(=O)=O)c2)n1	16%
Cc1nc(Nc2ccc(C(=O)O)cc2)nc(Nc2ccc(C(=O)O)cc2)c1[N+](=O)[O-]	6%
